Compound activity as filed in PubChem BioAssay.
CHO-K1 Ca PAM = nonselective calcium activators in parental CHO-K1 cells, primary screen, counter-screen for M1 PAM project, cell-based, Fluo-8 calcium fluorescence, full deck, 1536-well | ATP EC20; 0% at ATP EC20, 100% at ATP max | activation, % at 3 µM | 360,000 tested, 0.02% active;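 active = activation above the run cutoff, the mean activation of all test compounds plus 3 SD, cut at about 40% in these data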;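 also: peak over basal fluorescence ratio in a 140 s read after ATP addition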
CHO-K1 Ca ag = counter-screen for M1 agonists: effect in parental CHO-K1 cells; Fluo-8 calcium fluorescence; scaled to maximal ATP response, vehicle zero; 360,000 tested, 0.48% active; activation, % at 3 µM; AID 602248, 2012; in the data active = activation above about 15%;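 also: untransfected CHO-K1 host cells lacking M1 receptor as counterscreen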
M1 antag = human M1 muscarinic receptor antagonists, primary screen, CHO-K1 cells, Fluo-8 calcium fluorescence, 1536-well; Muscarinic acetylcholine receptor M1 (Homo sapiens), P11229; CHO-K1 hM1, ACh EC80 antagonist; inhibition, % at 3 µM; 360,000 tested, 1.3% active;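 active = percent inhibition above its own plate's cutoff, namely the mean of that plate's compound wells plus 3 SD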;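 also: peak over basal fluorescence ratio during 140 s after agonist addition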
Target sequence (P11229 whole entry, looked up): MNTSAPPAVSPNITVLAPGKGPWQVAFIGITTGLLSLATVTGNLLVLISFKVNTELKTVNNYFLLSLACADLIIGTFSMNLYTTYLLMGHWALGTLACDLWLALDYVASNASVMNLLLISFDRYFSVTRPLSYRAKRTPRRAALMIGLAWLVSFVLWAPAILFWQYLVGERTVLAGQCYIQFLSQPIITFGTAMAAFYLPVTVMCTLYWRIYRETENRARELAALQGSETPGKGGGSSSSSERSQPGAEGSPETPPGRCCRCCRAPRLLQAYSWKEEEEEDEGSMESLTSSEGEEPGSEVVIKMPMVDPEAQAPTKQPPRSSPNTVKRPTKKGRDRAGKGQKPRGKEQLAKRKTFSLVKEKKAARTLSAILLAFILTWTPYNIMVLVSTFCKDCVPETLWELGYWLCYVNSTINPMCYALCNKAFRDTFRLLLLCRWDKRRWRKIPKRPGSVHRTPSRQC
CHO-K1 Ca antag = nonselective inhibitor or artifact in parental CHO-K1 cells | ATP-induced calcium, Fluo-8 fluorescence | inhibition, % at 3 µM | AID 602250 | 360,000 tested, 0.6% active;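 active = inhibition above a per-plate cutoff, the plate's mean sample inhibition plus 3 SD, cut at about 24% in these data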
CHRM1 agonist = human M1 muscarinic receptor agonists, primary screen, Fluo-8 calcium fluorescence, CHO-K1 cells, HTS. Muscarinic acetylcholine receptor M1 (Homo sapiens), P11229. CHO-K1 hM1, agonist mode; 0% DMSO, 100% acetylcholine EC100. activation, % at 3 µM. 360,000 tested, 0.33% active. AID 588814, 2011;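 active = activation above the run's mean compound activation plus 3 SD, cut at about 16% in these data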;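 also: peak over basal fluorescence ratio within a 140 s kinetic read after compound addition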
CHRM1 PAM = human M1 muscarinic receptor positive allosteric modulators, primary screen, CHO-K1 cells, Fluo-8 calcium fluorescence, 1536-well | CHO-K1 hM1, ACh EC20; 0% = ACh EC20, 100% = maximal ACh | activation, % at 3 µM | 360,000 tested, 0.088% active | AID 588819, 2011; in the data active = activation above about 19%, passing the limit was not always enough
Hits are given with their value; 0 = inactive. Rows were chosen to be rich in hits. Some 2.4% of all compounds tested hit in one or more screens of this group.

SMILES | CHO-K1 Ca PAM | CHO-K1 Ca ag | M1 antag | CHO-K1 Ca antag | CHRM1 agonist | CHRM1 PAM
c1ccc(CC2CCCNC2)cc1 (centres undefined) | 0 | 0 | 0 | 0 | 22 | 0
CCOC(=O)C1CCCN(C(=O)CSc2ccc(Br)cc2)C1 (centres undefined) | 0 | 0 | 0 | 0 | 0 | 0
COc1cccc(NC(=O)CCC2CCN(C(=O)Cc3cccc(F)c3)CC2)c1 | 0 | 0 | 0 | 0 | 0 | 0
O=C(CCN1CCOCC1)N1c2ccccc2Sc2ccc(Cl)cc21 | 0 | 0 | 100 | 0 | 0 | 0
CC1=CC(C)(C)N=C(Nc2ccc(C)cc2)S1 | 0 | 0 | 58 | 0 | 0 | 0
Cc1cnc(C(=O)OCC(=O)c2ccc(Br)s2)cn1 | 0 | 0 | 0 | 0 | 0 | 0
CNC(=O)COc1ccc(Nc2nnc(-c3ccc(C)c(S(N)(=O)=O)c3)c3ccccc23)cc1 | 0 | 0 | 0 | 0 | 45 | 0
CCOC(=O)C1CCCN(C(=O)C2c3ccccc3Oc3ccccc32)C1 (centres undefined) | 0 | 20 | 35 | 0 | 79 | 0
COc1ccc(CCNC(=O)C(=O)NCC2CCCN2S(=O)(=O)c2ccccc2)cc1 (centres undefined) | 0 | 0 | 29 | 0 | 0 | 0
COc1ccc(C2C(C(=O)N3CCCC3)c3cc(OC)c(OC)cc3C(=O)N2C)cc1 (centres undefined) | 0 | 0 | 0 | 25.8 | 0 | 0
CC(=O)c1cccc(CN2CCC(C(=O)Nc3ccc(Oc4cccnc4)cc3)CC2)c1 | 0 | 0 | 30 | 0 | 0 | 0
CCOC(=O)C1(Cc2cccc(OC)c2)CCN(C/C=C/c2ccccc2)CC1 | 0 | 0 | 0 | 0 | 0 | 0
CCC/C=C/c1ccc(CN2C(C)C(=O)N(Cc3cn(CCC4OCCCO4)nn3)CCS2(=O)=O)cc1 (centres undefined) | 0 | 0 | 0 | 0 | 0 | 0
O=C(NC(=S)Nc1cccnc1)c1cc2ccccc2o1 | 0 | 0 | 0 | 0 | 0 | 0
COC(=O)c1cc(S(=O)(=O)Nc2cc(OC)cc(OC)c2)c[nH]1 | 0 | 0 | 0 | 0 | 0 | 0
Cc1cc2ncn(CCC(=O)NC3CCCC3)c2cc1C | 0 | 19 | 0 | 0 | 0 | 0
CC(OC(=O)CNC(=O)c1ccc2ccccc2c1)C(=O)NC1CCCCC1C (centres undefined) | 0 | 18 | 0 | 0 | 0 | 0
COc1ccc(CN2CCCC(C(=O)c3ccc(Cl)cc3)C2)cc1Cn1cccn1 (centres undefined) | 0 | 0 | 58 | 0 | 0 | 0
COc1cc(SC)ccc1C(=O)OCC(=O)NCCNC(=O)COC(=O)c1ccc(SC)cc1OC | 0 | 0 | 0 | 0 | 0 | 0
CN(C)S(=O)(=O)c1cccc(NC(=O)c2ccc(OC(F)(F)F)cc2)c1 | 0 | 19.4 | 0 | 0 | 0 | 0
O=C(NNC(=S)NC(=O)c1ccc(Br)cc1)c1cccc([N+](=O)[O-])c1 | 0 | 21 | 0 | 0 | 35 | 0
Clc1ccc2c(c1)C(N1CCNCC1)Cc1ccccc1S2 (centres undefined) | 0 | 0 | 87 | 0 | 0 | 0
COc1ccc(C(=O)Nc2ccc3c(c2)Cc2ccccc2-3)cc1 | 0 | 0 | 0 | 24.1 | 0 | 0
COc1ccc(-c2nc3c4ccccc4ccn3c2Cc2ccc(C)cc2)cc1OC | 0 | 0 | 0 | 0 | 0 | 0
CCN1C(=O)[C@H]2[C@@H](c3ccc(C)cc3)N[C@]3(CCCN(Cc4ccc(F)cc4)C3=O)[C@H]2C1=O | 0 | 0 | 0 | 25 | 0 | 0
SMILES | CHO-K1 Ca PAM | CHO-K1 Ca ag | M1 antag | CHO-K1 Ca antag | CHRM1 agonist | CHRM1 PAM
CCN(CC)Cc1ccccc1Sc1ccccc1 | 0 | 0 | 98 | 0 | 0 | 0
COc1ccc(N2CC(C(=O)N[C@H](C(=O)NC(C)c3ccccc3)C(C)C)CC2=O)cc1 (some centres undefined) | 0 | 0 | 0 | 0 | 0 | 0
Nc1nc(-c2cc3ccccc3o2)cs1 | 0 | 0 | 0 | 0 | 0 | 0
COc1cc(C(=O)NNC(=S)NC(=O)/C=C/c2ccccc2)cc(OC)c1OC | 0 | 0 | 0 | 0 | 23.3 | 0
O=C(c1ccccc1)c1nn(-c2ccccc2)c(=O)cc1C(F)(F)F | 0 | 0 | 0 | 0 | 0 | 0
O=C(c1cc(-c2cccs2)nc2ccccc12)N1CCN(c2ccccc2O)CC1 | 0 | 0 | 32 | 0 | 0 | 0
COc1ccc(C(O)c2nc(-c3ccc(N(C)C)cc3)cs2)cc1 (centres undefined) | 0 | 23.6 | 0 | 0 | 0 | 0
O=C1C2C3C=CC(C4CC34)C2C(=O)N1c1cccc2ccccc12 (centres undefined) | 0 | 18.2 | 0 | 0 | 0 | 0
ON=C1C2CC=C(c3ccccc3)C1CCC2 (centres undefined) | 0 | 0 | 0 | 0 | 0 | 0
COc1cc(C(=S)N2CCOCC2)ccc1OC(=O)/C=C/c1ccco1 | 0 | 0 | 0 | 0 | 0 | 0
Cc1cc(N2CCCCCC2)nc2ccc(F)cc12 | 0 | 0 | 0 | 0 | 31 | 0
O=C(NCc1ccccc1)c1ccc(C2SCC(=O)N2Cc2ccccc2)cc1 (centres undefined) | 0 | 0 | 59 | 0 | 0 | 0
CC(=O)N1c2ccc(S(=O)(=O)N3CCC(C(=O)N4CCC(C)CC4)CC3)cc2CC1C (centres undefined) | 0 | 0 | 0 | 0 | 0 | 0
CCOC(=O)c1cnc2c(C)cc(C)cc2c1NCCCN1CCOCC1 | 0 | 0 | 0 | 0 | 0 | 0
Cc1cccc(CN2C(=O)/C(=C\c3ccc(C(=O)NCCN4CCOCC4)cc3)Sc3ccccc32)c1 | 0 | 0 | 33 | 0 | 0 | 0
COc1ccc2oc(C(=O)NCC3CCCO3)c(C)c2c1 (centres undefined) | 0 | 0 | 0 | 0 | 0 | 0
O=C(c1ccccc1)n1c2ccccc2c(=O)n1-c1ccccc1CCl | 0 | 0 | 0 | 0 | 0 | 0
CCn1c(SCC(=O)Nc2cccc(C)c2)nc2c(c1=O)SC(C)C2 (centres undefined) | 0 | 0 | 0 | 34.7 | 0 | 0
O=C(Cc1ccccc1)NC1CCN(C(=O)NCc2ccccc2)CC1 | 0 | 0 | 0 | 0 | 0 | 0
COc1ccc(-n2nnnc2C(c2cccs2)N2CCN(C/C=C/c3ccccc3)CC2)cc1 (centres undefined) | 0 | 0 | 55 | 0 | 0 | 0
CC(=O)N1CCOc2ccc(S(=O)(=O)N3CCC(C)CC3)cc21 | 0 | 0 | 0 | 0 | 0 | 0
COc1cc(CN(C)CC2CCCN(CCc3cccc(C(F)(F)F)c3)C2)ccc1O (centres undefined) | 0 | 0 | 49 | 0 | 0 | 0
O=S1(=O)NC(=NCC(c2ccco2)N2CCCCC2)c2ccccc21 (centres undefined) | 0 | 0 | 57 | 0 | 0 | 0
Cc1ccc(C)c(NS(=O)(=O)c2c(C)nc3sccn3c2=O)c1 | 0 | 0 | 0 | 0 | 0 | 0
